# Data taken from the supplement of paper PMC7411054.
# What was measured:
# Settings in all cases: treatment time: 24 h
# A549-ACTB-RAB5A [1] = experiment: lowest phenotypically active concentration; higher = less potent
# Procedure, shortened: (§1)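 After 24 h at 0.3, 1, 3 or 9 µM, with four wells per treatment, fifteen gene-edited A549, HepG2 and WPMY1 reporter lines carrying BFP, GFP and RFP/FusionRed were imaged live. Each well's live-cell features were expressed relative to solvent control wells. Deviation required ≥3 of 4 wells past the 95th percentile of control Euclidean distances, and reproducibility a median replicate Pearson correlation over the 95th percentile of non-replicates. Phenotypic activity rested on both.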
# A549-GM130-SQSTM1 [2] = experiment: as above
# Procedure, shortened: as §1
# A549-TUBA1B-RELA [3] = experiment: as above
# Procedure, shortened: as §1
# HepG2-ACTB-RAB5A [4] = experiment: as above
# Procedure, shortened: as §1
# A549-ACTB-RAB5A [5] = experiment: phenotypically active (imaging signature differs from DMSO and reproducible) at any of 0.3-9 uM (binary (1 = active, 0 = inactive)); higher = active
# Procedure, shortened: as §1
# A549-CANX-COX4 = experiment: as above
# Procedure, shortened: as §1
# A549-GM130-SQSTM1 [6] = experiment: as above
# Procedure, shortened: as §1
# A549-TP53BP1-CLTA = experiment: as above
# Procedure, shortened: as §1
# A549-TUBA1B-RELA [7] = experiment: as above
# Procedure, shortened: as §1
# HepG2-ACTB-RAB5A [8] = experiment: as above
# Procedure, shortened: as §1
# HepG2-CANX-COX4 = experiment: as above
# Procedure, shortened: as §1
# HepG2-GM130-SQSTM1 = experiment: as above
# Procedure, shortened: as §1
# HepG2-TP53BP1-CLTA = experiment: as above
# Procedure, shortened: as §1
# HepG2-TUBA1B-RELA = experiment: as above
# Procedure, shortened: as §1
# WPMY1-ACTB-RAB5A = experiment: as above
# Procedure, shortened: as §1
# WPMY1-CANX-COX4 = experiment: as above
# Procedure, shortened: as §1
# WPMY1-GM130-SQSTM1 [9] = experiment: as above
# Procedure, shortened: as §1
# WPMY1-TP53BP1-CLTA = experiment: as above
# Procedure, shortened: as §1
# WPMY1-TUBA1B-RELA = experiment: as above
# Procedure, shortened: as §1
# WPMY1-GM130-SQSTM1 [10] = experiment: lowest phenotypically active concentration; higher = less potent
# Procedure, shortened: as §1
SMILES,lowest phenotypically active concentration (A549-ACTB-RAB5A [1]),lowest phenotypically active concentration (A549-GM130-SQSTM1 [2]),lowest phenotypically active concentration (A549-TUBA1B-RELA [3]),lowest phenotypically active concentration (HepG2-ACTB-RAB5A [4]),phenotypically active (A549-ACTB-RAB5A [5]),phenotypically active (A549-CANX-COX4),phenotypically active (A549-GM130-SQSTM1 [6]),phenotypically active (A549-TP53BP1-CLTA),phenotypically active (A549-TUBA1B-RELA [7]),phenotypically active (HepG2-ACTB-RAB5A [8]),phenotypically active (HepG2-CANX-COX4),phenotypically active (HepG2-GM130-SQSTM1),phenotypically active (HepG2-TP53BP1-CLTA),phenotypically active (HepG2-TUBA1B-RELA),phenotypically active (WPMY1-ACTB-RAB5A),phenotypically active (WPMY1-CANX-COX4),phenotypically active (WPMY1-GM130-SQSTM1 [9]),phenotypically active (WPMY1-TP53BP1-CLTA),phenotypically active (WPMY1-TUBA1B-RELA),lowest phenotypically active concentration (WPMY1-GM130-SQSTM1 [10])
O=C1Cc2cc(CCN3CCN(c4nsc5ccccc45)CC3)c(Cl)cc2N1 [ziprasidone],9 µM,9 µM,9 µM,3 µM,1 (active),0 (inactive),1 (active),0 (inactive),1 (active),1 (active),0 (inactive),1 (active),1 (active),1 (active),0 (inactive),0 (inactive),0 (inactive),0 (inactive),0 (inactive),
Clc1ccc2c(c1)C(N1CCNCC1)=Nc1ccccc1O2 [amoxapine],3 µM,3 µM,3 µM,9 µM,1 (active),0 (inactive),1 (active),0 (inactive),1 (active),1 (active),0 (inactive),1 (active),0 (inactive),1 (active),1 (active),0 (inactive),0 (inactive),0 (inactive),1 (active),
NC(=O)C(c1ccccc1)(c1ccccc1)[C@@H]1CCN(CCc2ccc3c(c2)CCO3)C1 [darifenacin],9 µM,9 µM,9 µM,9 µM,1 (active),0 (inactive),1 (active),0 (inactive),1 (active),1 (active),1 (active),1 (active),1 (active),0 (inactive),0 (inactive),0 (inactive),1 (active),1 (active),0 (inactive),9 µM
N#C/C(=C/c1ccc(-c2cc(Cl)ccc2Cl)o1)C(=O)Nc1cccc2ncccc12,3 µM,9 µM,≤ 0.3 µM,3 µM,1 (active),0 (inactive),1 (active),0 (inactive),1 (active),1 (active),0 (inactive),0 (inactive),0 (inactive),0 (inactive),0 (inactive),1 (active),0 (inactive),0 (inactive),0 (inactive),
COCCCC/C(=N/OCCN)c1ccc(C(F)(F)F)cc1 [fluvoxamine],9 µM,9 µM,9 µM,,1 (active),0 (inactive),1 (active),0 (inactive),1 (active),0 (inactive),0 (inactive),0 (inactive),1 (active),1 (active),1 (active),0 (inactive),0 (inactive),0 (inactive),0 (inactive),
CCCc1cc(C)n(C)c(=O)c1CN(C)C(=O)c1cc(-c2ccc(N3CCN(C(C)C)CC3)nc2)cc2c1cnn2C(C)C,3 µM,3 µM,3 µM,9 µM,1 (active),0 (inactive),1 (active),0 (inactive),1 (active),1 (active),0 (inactive),1 (active),1 (active),0 (inactive),1 (active),1 (active),1 (active),1 (active),1 (active),3 µM
CN1CCC(CN2c3ccccc3Sc3ccccc32)C1 (stereo unspecified) [methdilazine],9 µM,3 µM,3 µM,9 µM,1 (active),0 (inactive),1 (active),0 (inactive),1 (active),1 (active),0 (inactive),1 (active),1 (active),1 (active),1 (active),1 (active),1 (active),1 (active),1 (active),3 µM
O=c1cc(N2CCOCC2)oc2c(-c3cccc4c3sc3ccccc34)cccc12,1 µM,1 µM,3 µM,1 µM,1 (active),0 (inactive),1 (active),0 (inactive),1 (active),1 (active),1 (active),1 (active),1 (active),1 (active),1 (active),1 (active),1 (active),1 (active),1 (active),3 µM
Cc1cc2nc(NCCCO)n(CC(=O)c3cc(C(C)(C)C)c(O)c(C(C)(C)C)c3)c2cc1C,3 µM,3 µM,9 µM,9 µM,1 (active),0 (inactive),1 (active),0 (inactive),1 (active),1 (active),0 (inactive),0 (inactive),0 (inactive),1 (active),0 (inactive),0 (inactive),0 (inactive),0 (inactive),0 (inactive),
COc1cc(NC(=O)c2cccc(-n3cc(NC(=O)Nc4cccc(C)c4)cn3)c2)cc(OC)c1OC,9 µM,3 µM,9 µM,9 µM,1 (active),0 (inactive),1 (active),0 (inactive),1 (active),1 (active),0 (inactive),0 (inactive),0 (inactive),0 (inactive),0 (inactive),0 (inactive),1 (active),0 (inactive),1 (active),9 µM
CN(C)CCCN1c2ccccc2Sc2ccc(C(F)(F)F)cc21 [triflupromazine],3 µM,9 µM,9 µM,9 µM,1 (active),0 (inactive),1 (active),0 (inactive),1 (active),1 (active),0 (inactive),0 (inactive),0 (inactive),1 (active),1 (active),1 (active),1 (active),0 (inactive),1 (active),9 µM
CCSc1ccc2c(c1)N(CCCN1CCN(C)CC1)c1ccccc1S2 [thiethylperazine],3 µM,3 µM,3 µM,9 µM,1 (active),0 (inactive),1 (active),0 (inactive),1 (active),1 (active),0 (inactive),1 (active),0 (inactive),1 (active),1 (active),1 (active),1 (active),1 (active),1 (active),9 µM
O=C(CCCN1CCC(O)(c2ccc(Cl)cc2)CC1)c1ccc(F)cc1 [haloperidol],3 µM,9 µM,9 µM,9 µM,1 (active),0 (inactive),1 (active),0 (inactive),1 (active),1 (active),0 (inactive),1 (active),1 (active),1 (active),0 (inactive),0 (inactive),1 (active),0 (inactive),0 (inactive),9 µM
COc1ccc(Cl)cc1NC(=O)Nc1cc(C)nc2ccccc12,3 µM,3 µM,3 µM,3 µM,1 (active),0 (inactive),1 (active),0 (inactive),1 (active),1 (active),1 (active),1 (active),1 (active),1 (active),0 (inactive),0 (inactive),0 (inactive),0 (inactive),0 (inactive),
"CCCCCCCCCCCCC/C=C/[C@@H](O)[C@H](CO)N(C)C [N,N-Dimethylsphingosine]",3 µM,1 µM,3 µM,3 µM,1 (active),0 (inactive),1 (active),0 (inactive),1 (active),1 (active),1 (active),1 (active),1 (active),1 (active),1 (active),1 (active),1 (active),1 (active),1 (active),3 µM
COc1cc2c(cc1OCCCN1CCCC1)N=C(N)C21CCC1,9 µM,9 µM,9 µM,,1 (active),0 (inactive),1 (active),0 (inactive),1 (active),0 (inactive),0 (inactive),0 (inactive),0 (inactive),0 (inactive),0 (inactive),0 (inactive),0 (inactive),0 (inactive),0 (inactive),
CNCCCC12CCC(c3ccccc31)c1ccccc12 [maprotiline],3 µM,3 µM,3 µM,9 µM,1 (active),0 (inactive),1 (active),0 (inactive),1 (active),1 (active),0 (inactive),1 (active),1 (active),1 (active),1 (active),1 (active),1 (active),1 (active),1 (active),9 µM
Fc1ccc([C@@H]2CCNC[C@H]2COc2ccc3c(c2)OCO3)cc1 [paroxetine],3 µM,3 µM,3 µM,9 µM,1 (active),0 (inactive),1 (active),0 (inactive),1 (active),1 (active),0 (inactive),1 (active),1 (active),1 (active),1 (active),1 (active),1 (active),1 (active),1 (active),9 µM
CC(CN1c2ccccc2Sc2ccccc21)N(C)C (stereo unspecified) [promethazine],9 µM,9 µM,9 µM,9 µM,1 (active),0 (inactive),1 (active),0 (inactive),1 (active),1 (active),0 (inactive),1 (active),1 (active),1 (active),1 (active),0 (inactive),1 (active),1 (active),1 (active),9 µM
CC(CN(C)C)CN1c2ccccc2Sc2ccccc21.CC(CN(C)C)CN1c2ccccc2Sc2ccccc21 (stereo unspecified) [alimemazine],9 µM,9 µM,9 µM,9 µM,1 (active),0 (inactive),1 (active),0 (inactive),1 (active),1 (active),0 (inactive),1 (active),1 (active),1 (active),1 (active),0 (inactive),1 (active),0 (inactive),1 (active),≤ 0.3 µM
CN(C)CC(O)Cn1c2ccc(Br)cc2c2cc(Br)ccc21 (stereo unspecified) [Wiskostatin],3 µM,1 µM,1 µM,3 µM,1 (active),0 (inactive),1 (active),0 (inactive),1 (active),1 (active),1 (active),1 (active),1 (active),1 (active),1 (active),1 (active),1 (active),1 (active),1 (active),3 µM
